Source: PubChem BioAssay (NCATS)
Inconclusive results are not listed. Active and inactive are the calls of the source. Calls follow the shape of the dose curve; as a rule, active = well fitted curve in the direction sought with a large enough effect; inconclusive = small, poorly fitted or top-dose-only effect, or another doubt; inactive = no such curve, though single readings can be large; an effect the other way counts as inactive or inconclusive.

What was measured:
[1] = target: Glucagon-like peptide 1 receptor (Homo sapiens) (UniProt P43220); assay: qHTS of GLP-1 Receptor Agonists: LOPAC Validation (AID 624148);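 also: luminescence from a luciferase reporter switched on by cAMP; higher luminescence signal means agonism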
Glucagon-like peptide 1 receptor (Homo sapiens), sequence (P43220 whole entry, looked up): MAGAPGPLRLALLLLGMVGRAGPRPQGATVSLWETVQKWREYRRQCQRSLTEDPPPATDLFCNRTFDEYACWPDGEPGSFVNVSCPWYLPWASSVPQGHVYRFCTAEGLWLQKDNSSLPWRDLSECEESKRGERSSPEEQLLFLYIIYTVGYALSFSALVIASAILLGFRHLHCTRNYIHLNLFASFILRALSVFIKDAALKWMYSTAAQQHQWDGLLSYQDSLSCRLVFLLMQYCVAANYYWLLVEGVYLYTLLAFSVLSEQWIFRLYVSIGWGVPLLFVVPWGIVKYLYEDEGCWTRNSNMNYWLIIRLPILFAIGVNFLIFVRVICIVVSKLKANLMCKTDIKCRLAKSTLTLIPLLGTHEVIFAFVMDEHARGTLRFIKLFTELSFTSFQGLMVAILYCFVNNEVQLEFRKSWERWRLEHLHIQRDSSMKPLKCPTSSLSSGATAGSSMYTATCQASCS
Method in brief: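 Agonism scored as increased luciferase luminescence driven by cAMP in HEK293 clones carrying GLP-1R. Cells settled 12 hours, received compound for 4-6 hr at 37 deg C, 5% CO2, and were read after 12 min detection reagent at RT.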

[2] = qHTS of Nrf2 Activators: LOPAC Validation (AID 624149)
Method in brief: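 ARE reporter activation measured in AREc32 firefly luciferase cells after 24 hr compound exposure; Steady-Glo luminescence.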

[3] = HTS Assay for Allosteric Antagonists of the Human D2 Dopamine Receptor: Hit Validation in HTRF (AID 624455);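 also: stable D1 dopamine receptor cell line scored for blocking the D1 response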
Method in brief: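 Signal from an HTRF read-out in D1-expressing stable cells gave hit activity as inhibition of the D1 response.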

Measured: Potency

COc1ccc(NC(=O)/C=C/c2ccc(Cl)cc2)cc1
inactive: all assays above

O=C(Nc1cccc(C(=O)Nc2ccc(S(=O)(=O)O)c3cc(S(=O)(=O)O)cc(S(=O)(=O)O)c23)c1)Nc1cccc(C(=O)Nc2ccc(S(=O)(=O)O)c3cc(S(=O)(=O)O)cc(S(=O)(=O)O)c23)c1
inactive: all assays above

O=C(c1ccc(Cl)cc1)N1CCN(c2ccc([N+](=O)[O-])c3ncccc23)CC1
inactive: all assays above

O=Nc1ccc2oc(=O)ccc2c1
inactive: all assays above

CSc1nc(N)c2ncn([C@@H]3O[C@H](COP(=O)(O)OP(=O)(O)OP(=O)(O)O)[C@@H](O)[C@H]3O)c2n1
inactive: all assays above

CCCCN1CCC(n2c(=O)[nH]c3ccccc32)CC1
inactive: all assays above

COc1ccccc1N1CCN(CCN(C(=O)c2ccc(I)cc2)c2ccccn2)CC1
inactive: all assays above

N#C/C(=C\c1ccc(O)c(O)c1)C(=O)NCCCc1ccccc1
inactive: all assays above

Clc1ccc(N2CCN(Cc3cc4ccccn4n3)CC2)cc1
inactive: all assays above

O=C(O)c1cc([N+](=O)[O-])ccc1NCCCc1ccccc1
inactive: all assays above

O=C(O)CC[C@@H](C(=O)O)N1C(=O)c2ccccc2C1=O
inactive: all assays above

O=C(c1ccc(OCCCc2cnc[nH]2)cc1)C1CC1
inactive: all assays above

NC(=O)C(=O)O
inactive: all assays above
